Screening data (PubChem BioAssay)
In the library only some 11% were active in any assay of this set; here they are far more common.
PNC inhibitor: High Content Assay for Compounds that inhibit the Assembly of the Perinucleolar Compartment; PC3M PTB-GFP, PNC prevalence imaging, 16 h; hits give low values; activity change (PNC), negative = inhibition, % at 10 µM; actives 3.1% (n = 140,000); AID 2417, 2010;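 active means readout at or below -70, meaning at least 70% loss of cells showing the perinucleolar compartment, a nuclear body marking cancer cells; inconclusive means readout between -30 and a set limit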
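PC3M cells stably expressing PTB-GFP, 750–1000 cells/well, treated 16 h at 37 °C with compound (23 nl of library stock), in duplicate. After paraformaldehyde fixation and Hoechst stain, imaged at 20x; PNC prevalence scored by image analysis.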
ALOX12 inhib: qHTS Assay for Inhibitors of 12-hLO (12-human lipoxygenase). Polyunsaturated fatty acid lipoxygenase ALOX12 (Homo sapiens), P18054. purified 12-hLO, xylenol orange hydroperoxide absorbance. Potency, µM (titrated, usually from 57.1 µM), hits mostly inhibitors. actives 0.12% (n = 150,000); active means well fitted curve in the direction sought with a large enough effect; inconclusive means small, poorly fitted or top-dose-only effect, or another doubt; inactive means no such curve, though single readings can be large; an effect the other way counts as inactive or inconclusive; further: nearly all actives have a fitted effect of over 55% in size
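Purified human 12hLO (150 nM final) was preincubated with compounds for 15 min at room temperature in 25 mM Hepes pH 7.0, 0.01% Triton X-100, then reacted with 40 uM arachidonic acid for 30 min. Hydroperoxide was detected with ferrous iron/xylenol orange.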
ALDH1A1 block: qHTS Assay for Inhibitors of Aldehyde Dehydrogenase 1 (ALDH1A1); Purified ALDH1A1, NADH fluorescence, propionaldehyde substrate; Potency, µM (top dose mostly 75.3 µM), hits mostly inhibitors; actives 7.3% (n = 220,000); Aldehyde dehydrogenase 1A1 (Homo sapiens), P00352; AID 1030, 2008
HPGD inh: qHTS Assay for Inhibitors of HPGD (15-Hydroxyprostaglandin Dehydrogenase); 15-hydroxyprostaglandin dehydrogenase [NAD(+)] (Homo sapiens), P15428; purified HPGD, NADH fluorescence kinetic, PGE2 substrate; Potency, µM, actives largely listed as inhibitors; actives 4.3% (n = 150,000)
Target sequence (P15428 whole entry, looked up): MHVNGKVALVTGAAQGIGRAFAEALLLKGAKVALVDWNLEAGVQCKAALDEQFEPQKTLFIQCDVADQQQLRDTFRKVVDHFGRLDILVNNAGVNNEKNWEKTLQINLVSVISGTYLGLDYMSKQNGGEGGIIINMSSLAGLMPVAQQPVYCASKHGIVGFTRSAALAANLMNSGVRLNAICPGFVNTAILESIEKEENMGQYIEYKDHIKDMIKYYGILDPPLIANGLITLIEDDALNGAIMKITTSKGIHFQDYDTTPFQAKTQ
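20 nM HPGD preincubated 15 min at room temperature with compound in 50 mM Tris-HCl pH 8, 0.01% Tween 20. Started with 1 mM NAD+ and 30 uM prostaglandin E2; NADH fluorescence (360/450 nm) read 5 times over 30-s intervals, last minus first.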
IMPase Li inh: qHTS Assay for Identifying the Cell-Membrane Permeable IMPase Inhibitors: Potentiation with Lithium; actives 0.35% (n = 210,000); CHO-M1 cells, IP1 TR-FRET (IP-One), carbachol + lithium; Potency, µM (doses to about 59.4 µM), most hits filed as inhibitors; active means well fitted curve in the direction sought with a large enough effect; inconclusive means small, poorly fitted or top-dose-only effect, or another doubt; inactive means no such curve, though single readings can be large; an effect the other way counts as inactive or inconclusive;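 further: IP1 builds up when IMPase is blocked and the TR-FRET signal falls; nearly all actives have a fitted effect of over 50% in size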
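Concentration–response in CHO-M1 cells, lithium-potentiated; 30 min at 37C. IP1 detected by competitive TR-FRET after 10 min lysis at RT. Hill-fitted AC50.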
IMPase cell inh: qHTS Assay for Identifying the Cell-Membrane Permeable IMPase Inhibitors; 120,000 tested, under 10 active; Inositol monophosphatase 1 (Rattus norvegicus), P97697; CHO-M1 cells, IP1 accumulation, HTRF TR-FRET ratio; inhibition (IP1 accumulation), % at 46.1 µM; active means well fitted curve in the direction sought with a large enough effect in the signal ratio, not every such curve was filed as active; inconclusive means small, poorly fitted or top-dose-only effect, or a change in a side signal; inactive means no such curve, though single readings can be large or run the other way; the % refers to the signal ratio;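 further: cells stimulated with carbachol in lithium chloride buffer; higher means more IMPase inhibition seen as more IP1 and lower FRET ratio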
Target sequence (P97697 whole entry, looked up): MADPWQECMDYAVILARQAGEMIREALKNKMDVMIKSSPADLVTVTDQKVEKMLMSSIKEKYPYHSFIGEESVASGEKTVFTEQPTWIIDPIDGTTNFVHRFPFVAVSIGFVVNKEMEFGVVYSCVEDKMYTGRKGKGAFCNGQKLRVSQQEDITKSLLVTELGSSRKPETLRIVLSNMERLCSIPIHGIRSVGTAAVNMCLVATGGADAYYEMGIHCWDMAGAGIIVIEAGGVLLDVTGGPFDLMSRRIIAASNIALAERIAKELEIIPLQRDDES
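Seeded CHO-M1 cells were dosed with compound at up to 46 uM, stimulated with carbachol for 30 min, then lysed in IP-One detection reagents. Higher IP1 lowers the TR-FRET signal.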
Numbers stand for hits; i = inactive; ? = inconclusive; nt = no result given; [ ] = remark or other dose. Unless noted, the call rests on the fitted dose curve; in most records, active means well fitted inhibition curve with a large enough effect (not every such curve was filed as active); inconclusive means small, poorly fitted or top-dose-only effect, or another doubt; inactive means no such curve, though single readings can be large or run the other way.

SMILES | PNC inhibitor | ALOX12 inhib | ALDH1A1 block | HPGD inh | IMPase Li inh | IMPase cell inh
BrCCBr | nt | i | i | i | i | nt
CCCCCCCC(=O)NC(Oc1ccccc1[N+](=O)[O-])C(Cl)(Cl)Cl (centres undefined) | i | i | i | 10µM | i | i
COc1cc([C@@H](O)CN)ccc1O | nt | i | nt | nt | nt | i
CC(Cl)(Cl)Cl | nt | i | i | i | i | nt
CC(C)CC(N)C1(c2ccc(Cl)cc2)CCC1 (centres undefined) | nt | i | i | i | i | nt
CCCCOCCOP(=O)(OCCOCCCC)OCCOCCCC | nt | i | i | i | i | nt
O=C(NC(=O)c1c(F)cccc1F)Nc1ccc(Cl)cc1 | nt | i | i | i | i | nt
CN1CCN(c2ccc(S(C)(=O)=O)cc2[N+](=O)[O-])CC1 | i | i | i | i | i | nt
COc1cc(CNC(=O)CCCC/C=C\C(C)C)ccc1O | nt | i | 3.5µM | i | i | i
CNC(=O)O/N=C(/C)SC | nt | i | i | i | i | nt
CCC(=Nc1ccc(OC)cc1OC)c1c(O)n(C2CCCCC2)c(=O)[nH]c1=O | i | i | ? | 28µM | i | i
COC(=O)c1c(N)n(Cc2ccc(OC)cc2)c2nc3ccccc3nc12 | -82 | i | ? | ? | i | i
CCCOC(=O)[C@@H]1[C@@H](C(=O)O)[C@H]2CC[C@@H]1O2 | nt | i[11.4 µM] | i[13.5 µM] | i | i | nt
O=c1c2cc(Cl)cc(Cl)c2nc(CN2CCOCC2)n1-c1ccccc1F | ? | i | 14µM | i | i | ?
Oc1ccccc1-c1ccccc1 | nt | i | 18µM | ? | i | nt
CC1CCc2c(sc3nc(CSc4n[nH]c(N)n4)[nH]c(=O)c23)C1 (centres undefined) | -95 | i | ? | i | i | nt
CN1CCN(c2ccc(S(=O)(=O)C(F)(F)F)cc2[N+](=O)[O-])CC1 | -98 | i | i | i | i | i
NCCP(=O)(O)O | nt | i[11.4 µM] | ? | i | i | nt
C/C(=N\N1CCN(C)CC1)c1c(O)[nH]c(=O)[nH]c1=O | -121 | i | i | i | i | nt
COc1ccc(C(=O)C2CCCN(C3CSCCSC3)C2)c(OC)c1 (centres undefined) | nt | nt | 14µM | nt | i | nt
O=C(N1CCOCC1)C1(c2ccccc2)CCNCC1 | nt | i[11.4 µM] | i[13.5 µM] | i | i | nt
CC(=NCCO)c1c(O)n(C2CCCCC2)c(=O)[nH]c1=O | i | i | ? | i | i | i
Cc1[nH]cnc1CCN | nt | i | i | i | i | nt
c1ccc(-c2ccccc2)cc1 | nt | i | ? | i | i | nt
CN1/C(=C\C=C\C2=[N+](C)c3ccc4ccccc4c3C2(C)C)C(C)(C)c2ccccc21 | i | i | 20µM | i | i | i
SMILES | PNC inhibitor | ALOX12 inhib | ALDH1A1 block | HPGD inh | IMPase Li inh | IMPase cell inh
c1cc2n(c1)-c1c(ccc3c1OCO3)CNC2c1ccc2c(c1)OCO2 (centres undefined) | i | i | i | i | i | i[1.84 µM]
CCC(=O)c1c(O)n(C2CCCCCC2)c(=O)[nH]c1=O | i | i | 25µM | i | i | i
Nc1ccccc1N=Cc1c(O)n(CCC2=CCCCC2)c(=O)[nH]c1=O | ? | i | 2.8µM | nt | nt | i
CNC(=O)O/N=C/C(C)(C)S(C)=O (centres undefined) | nt | i | 28µM | i | i | nt
CC[C@H]1CN2CCc3cc(OC)c(OC)cc3[C@H]2C[C@@H]1C[C@H]1NCCc2c1[nH]c1ccc(O)cc21 | nt | i[11.4 µM] | i[13.5 µM] | i | i | nt
O=C(Cc1ccccc1)NC(Oc1ccccc1Cl)C(Cl)(Cl)Cl (centres undefined) | i | i | ? | ? | i | nt
CCOC(=O)c1c(N)n(Cc2ccc(OC)cc2)c2nc3ccccc3nc12 | i | i | ? | ? | i | i
Clc1ccc(-c2nc3ccc(Cl)cn3c2CN2CCOCC2)cc1 | ? | i | i | i | i | i
CCCc1[nH]nc2c1C1(C(=O)N(CC(N)=O)c3ccccc31)C(C(=O)OC)=C(N)O2 (centres undefined) | -91 | i | i | i | i | ?
N#CC1(O)CCCCC1 | nt | i | 28µM | i | i | nt
O=C(Cl)C(Cl)(Cl)Cl | nt | i | i | i | i | nt
CN1/C(=C\C=Nc2ccccc2)C(C)(C)c2ccccc21 | i | i | i | nt | nt | i
C=C1CC[C@H](O)C/C1=C/C=C1\CCC[C@]2(C)[C@H]1CC[C@H]2[C@@H](C)CCCC(C)C | nt | i | i | i | i | i
CCCc1[nH]nc2c1C1(C(=O)N(Cc3ccccc3)c3ccccc31)C(C(=O)OC)=C(N)O2 (centres undefined) | i | i | i | i | i | i
O=C(O)CNC(=O)[C@@H](CS)Cc1ccccc1 | nt | i | ? | 7.9µM | i | i
CON(C)C(=O)Nc1ccc(Cl)cc1 | -121 | i | i | i | i | i
c1ccc(-c2nc(N3CCOCC3)s[n+]2-c2ccccc2)cc1 | i | i | 1.8µM | 10µM | i | nt
O=C(O)C1(c2ccc(Cl)cc2)CCC1 | -81 | i | i | i | i | i
C=CC(C)(C)c1c2c(c(O)c3c(=O)c4ccc(O)c(O)c4oc13)C=CC(C)(C)O2 | nt | nt | i | i | i | nt
COc1ccc2cc1Oc1ccc(cc1)CC1c3cc(c(OC)cc3CCN1C)Oc1c(OC)c(OC)cc3c1C(C2)N(C)CC3 (centres undefined) | nt | i | i | i | i | nt
COc1ccc(C(=O)C2CCCN(C3CSCCSC3)C2)c(C)c1 (centres undefined) | nt | nt | 14µM | nt | i | nt
COc1ccc(C2NCc3ccc4c(c3-n3cccc32)OCO4)cc1O (centres undefined) | -108 | i | i | i | i | i
ClCC(Cl)Cl | nt | i | i | i | i | nt
